Measured values reported in the supplement of paper PMC12494721.
Counter-ions that a name gives are not always drawn.

These compounds were tested on Klebsiella aerogenes DSM 30053 (assay: fold change of Histamine concentration vs plate DMSO controls (fold change (ratio)); higher = more amine produced, active = hit call of the paper (significant change in both replicates, either direction)). Conditions: incubation time: 27 h, anaerobic, 37 °C;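 for the amine columns active = adjusted P below 0.05 in both replicates with a change the same way and a mean fold change under 0.8 or over 1.25; inactive = the rest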.
Method in brief: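 In 80 µL wells, cultures of four gut bacterial strains in mGAM started at OD 0.1 before a 1:1 dilution and grew anaerobically at 37 °C for 27 h. Compounds were added to 20 µM final, except sweeteners at 50 µM final. After extraction of whole cultures with cold acetonitrile/methanol plus 0.1% formic acid and centrifugation, amines were measured by LC–triple-quadrupole MS in dynamic MRM mode against external calibration curves, with within-batch drift correction. Values give fold change over DMSO controls on the same plate, averaged across 2 biological replicates.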

Row | Structure (SMILES) | fold change of Histamine concentration
1 | CCc1nc(N)nc(N)c1-c1ccc(Cl)cc1 [Pyrimethamine] (20 µM) | 1.07 (inactive)
2 | CC(=O)Oc1cccc2c1C(=O)c1c(OC(C)=O)cc(C(=O)O)cc1C2=O [Diacerein] (20 µM) | 0.952 (inactive)
3 | CC(C)(CO)[C@@H](O)C(=O)NCCCO [(D)-Panthenol] (20 µM) | 1.02 (inactive)
4 | CCc1cc(Cl)c(OC)c(C(=O)NC[C@@H]2CCCN2CC)c1O [(S,-) Eticlopride hydrochloride] (20 µM) | 1.04 (inactive)
5 | O=C1c2cccc(O)c2C(=O)c2c(O)cccc21 [Danthron] (20 µM) | 0.93 (inactive)
6 | CN(C)CCC(c1ccc(Br)cc1)c1ccccn1 (centres undefined) [Brompheniramine maleate] (20 µM) | 0.891 (inactive)
7 | NC[C@H]1O[C@H](O[C@H]2[C@H](O[C@@H]3O[C@H](CO)[C@@H](O)[C@H]3O)[C@@H](O)[C@H](N)C[C@@H]2N)[C@H](N)[C@@H](O)[C@@H]1O [Ribostamycin sulfate salt] (20 µM) | 0.975 (inactive)
8 | NS(=O)(=O)c1cc2c(cc1Cl)N=CNS2(=O)=O [Chlorothiazide] (20 µM) | 1.05 (inactive)
9 | CCc1oc2ccccc2c1C(=O)c1cc(Br)c(O)c(Br)c1 [Benzbromarone] (20 µM) | 0.958 (inactive)
10 | O=C1NCN(c2ccccc2)C12CCN(CCCC(c1ccc(F)cc1)c1ccc(F)cc1)CC2 [Fluspirilene] (20 µM) | 0.981 (inactive)
11 | C[C@H](CCC(=O)O)[C@H]1CC[C@H]2[C@@H]3C(=O)C[C@@H]4CC(=O)CC[C@]4(C)[C@H]3CC(=O)[C@]12C [Dehydrocholic acid] (20 µM) | 1.02 (inactive)
12 | CCn1cc(C(=O)O)c(=O)c2ccc(C)nc21 [Nalidixic acid sodium salt] (20 µM) | 1.43 (inactive)
13 | COc1cc(C(=O)NS(=O)(=O)c2ccccc2C)ccc1Cc1cn(C)c2ccc(NC(=O)OC3CCCC3)cc12 [Zafirlukast] (20 µM) | 1.05 (inactive)
14 | NCCc1ccc(O)c(O)c1 [Dopamine hydrochloride] (20 µM) | 1.06 (inactive)
15 | Cc1c(-c2ccccc2)oc2c(C(=O)OCCN3CCCCC3)cccc2c1=O [Flavoxate hydrochloride] (20 µM) | 1.01 (inactive)
16 | Oc1c(I)cc(Cl)c2cccnc12 [Clioquinol] (20 µM) | 1.03 (inactive)
17 | CN(C)C(=N)NC(=N)N [Metformin hydrochloride] (20 µM) | 0.96 (inactive)
18 | N=C(N=C(N)N)N1CCOCC1 [Moroxidine hydrochloride] (20 µM) | 1.11 (inactive)
19 | CCOCC(O)COc1ccc(NC(=O)CC[S+](C)C)cc1 (centres undefined) [Suplatast Tosylate] (20 µM) | 1.03 (inactive)
20 | CCN1CCN(c2cc3c(cc2F)c(=O)c(C(=O)O)cn3C2CC2)CC1 [Enrofloxacin] (20 µM) | 0.0794 (active)
21 | C=C1c2c(Cl)ccc(O)c2C(O)=C2C(=O)[C@]3(O)C(O)=C(C(N)=O)C(=O)[C@@H](N(C)C)[C@@H]3[C@@H](O)[C@H]12.O=C(O)c1cc(S(=O)(=O)O)ccc1O [Meclocycline sulfosalicylate] (20 µM) | 0.0573 (active)
22 | C#CCN(C)CCCOc1ccc(Cl)cc1Cl [Clorgyline hydrochloride] (20 µM) | 1.04 (inactive)
23 | CC1(C)[C@H](C(=O)O)N2C(=O)C[C@H]2S1(=O)=O [Sulbactam] (20 µM) | 1.05 (inactive)
24 | CC(C)(C)C(=O)C(Oc1ccc(Cl)cc1)n1ccnc1 (centres undefined) [Climbazole] (20 µM) | 0.96 (inactive)
25 | CC1(C)O[C@@H]2[C@@H](CO[C@@]3(COS(N)(=O)=O)OC(C)(C)O[C@@H]23)O1 [Topiramate] (20 µM) | 1 (inactive)
26 | CN1CCC(OC(c2ccccc2)c2ccccc2)CC1 [Diphenylpyraline hydrochloride] (20 µM) | 1.05 (inactive)
27 | O=c1[nH]c(=O)n([C@H]2C[C@H](O)[C@@H](CO)O2)cc1/C=C/Br [Brivudine] (20 µM) | 0.978 (inactive)
28 | COC(=O)C1=C(C)NC(C)=C(C(=O)OCC(C)C)C1c1ccccc1[N+](=O)[O-] (centres undefined) [Nisoldipine] (20 µM) | 0.949 (inactive)
29 | CCOC(=O)C(C)(C)Oc1ccc(Cl)cc1 [Clofibrate] (20 µM) | 1.07 (inactive)
